Molecular target: T1, GABPA (Homo sapiens, UniProt Q06546 1-454)
T1 sequence: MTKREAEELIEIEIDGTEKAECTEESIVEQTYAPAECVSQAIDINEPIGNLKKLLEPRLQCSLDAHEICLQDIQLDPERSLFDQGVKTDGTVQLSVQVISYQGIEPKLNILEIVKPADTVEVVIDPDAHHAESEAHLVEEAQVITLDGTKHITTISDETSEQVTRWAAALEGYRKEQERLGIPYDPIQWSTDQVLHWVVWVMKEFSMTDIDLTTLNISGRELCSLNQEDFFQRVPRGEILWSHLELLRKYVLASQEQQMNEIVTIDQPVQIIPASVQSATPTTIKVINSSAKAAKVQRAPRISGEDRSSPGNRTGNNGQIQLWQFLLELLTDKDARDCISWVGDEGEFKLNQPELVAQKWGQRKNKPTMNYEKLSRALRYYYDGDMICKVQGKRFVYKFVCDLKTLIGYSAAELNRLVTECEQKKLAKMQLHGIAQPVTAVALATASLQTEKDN
Test: DAPPL (digital affinity profiling via proximity ligation, sequencing); 10 mM Tris-HCl pH 7.5, 50 mM NaCl, 1 mM DTT, 4% glycerol, room temperature, 30 min; GST-TFs on glutathione beads, 16-mer random dsDNA library, 0.1% formaldehyde crosslink after washing; high values mean tight binding
Details: protein: recombinant; tags: N-terminal GST; dsDNA, one strand shown
Procedure, shortened: (§1)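 Yeast served to express human transcription factors as GST fusions, which were then captured on glutathione beads and labelled with DNA barcodes. Pooled with a tag-only sample, they were incubated with 200 nmole of a 16-mer random double-stranded DNA library for 30 min at room temperature in Tris/NaCl/DTT/glycerol buffer, washed, crosslinked with 0.1% formaldehyde, ligated by proximity, amplified by PCR and sequenced. Dividing each hexamer's read frequency for a factor by its frequency for the tag-only sample gives the binding signal.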

Compared with GTCTAC, CATCGC is higher in binding signal: 1.08 fold enrichment (6-mer frequency, TF over GST control) for the first, 1.13 fold enrichment (6-mer frequency, TF over GST control) for the second.

First: AAGGCA
Second: GGTTTT
The binding signal of the first is lower: 1.03 fold enrichment (6-mer frequency, TF over GST control) for the first, 1.2 fold enrichment (6-mer frequency, TF over GST control) for the second.

Molecular target: T2, ERG (Homo sapiens, UniProt P11308 1-479)
T2 sequence: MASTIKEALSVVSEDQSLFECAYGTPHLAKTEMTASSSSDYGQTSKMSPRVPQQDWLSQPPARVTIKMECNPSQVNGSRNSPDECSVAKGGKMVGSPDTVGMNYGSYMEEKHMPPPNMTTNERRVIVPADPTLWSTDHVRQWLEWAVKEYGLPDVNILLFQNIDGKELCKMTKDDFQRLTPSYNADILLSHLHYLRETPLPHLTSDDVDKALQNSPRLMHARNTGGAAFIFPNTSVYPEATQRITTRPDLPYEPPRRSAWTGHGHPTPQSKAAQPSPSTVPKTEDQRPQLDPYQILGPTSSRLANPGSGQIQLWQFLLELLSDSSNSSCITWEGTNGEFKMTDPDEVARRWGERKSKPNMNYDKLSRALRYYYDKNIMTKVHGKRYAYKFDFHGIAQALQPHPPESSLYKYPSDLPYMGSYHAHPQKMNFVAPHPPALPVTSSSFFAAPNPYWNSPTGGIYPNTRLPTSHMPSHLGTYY
Test: as above
Details: protein: recombinant; tags: N-terminal GST; dsDNA, one strand shown
Procedure, shortened: as §1

Going from TGGACC to CCACAC, the binding signal rises from 1.04 fold enrichment (6-mer frequency, TF over GST control) to 1.07 fold enrichment (6-mer frequency, TF over GST control).

First: CGGCCT
Second: GCCCAC
The binding signal of the first is higher: 1.17 fold enrichment (6-mer frequency, TF over GST control) for the first, 1.06 fold enrichment (6-mer frequency, TF over GST control) for the second.

Compared with TTGGTC, TTGCCG is lower in binding signal: 1.06 fold enrichment (6-mer frequency, TF over GST control) for the first, 1.04 fold enrichment (6-mer frequency, TF over GST control) for the second.

TGGTCA and AGCAAC are the same in binding signal: 1.06 fold enrichment (6-mer frequency, TF over GST control) for the first, 1.06 fold enrichment (6-mer frequency, TF over GST control) for the second.

First: AAAGCG
Second: GGGTTC
The binding signal of the first is higher: 1.09 fold enrichment (6-mer frequency, TF over GST control) for the first, 1.04 fold enrichment (6-mer frequency, TF over GST control) for the second.

CATACG and CCGATG are the same in binding signal: 1.06 fold enrichment (6-mer frequency, TF over GST control) for the first, 1.06 fold enrichment (6-mer frequency, TF over GST control) for the second.

First: ATGCCG
Second: CCACCT
The binding signal of the first is higher: 1.12 fold enrichment (6-mer frequency, TF over GST control) for the first, 1.11 fold enrichment (6-mer frequency, TF over GST control) for the second.

Compared with CGCCCG, TCAACA is lower in binding signal: 1.14 fold enrichment (6-mer frequency, TF over GST control) for the first, 1.04 fold enrichment (6-mer frequency, TF over GST control) for the second.

Going from GTCCCA to TGGTGC, the binding signal falls from 1.17 fold enrichment (6-mer frequency, TF over GST control) to 1.16 fold enrichment (6-mer frequency, TF over GST control).

Compared with ACATGG, GTCTTG is lower in binding signal: 1.16 fold enrichment (6-mer frequency, TF over GST control) for the first, 1.05 fold enrichment (6-mer frequency, TF over GST control) for the second.

Going from ATGGTG to ACCACC, the binding signal falls from 1.19 fold enrichment (6-mer frequency, TF over GST control) to 1.11 fold enrichment (6-mer frequency, TF over GST control).

First: TGCCAA
Second: GCTGCC
The binding signal of the first is higher: 1.06 fold enrichment (6-mer frequency, TF over GST control) for the first, 1.02 fold enrichment (6-mer frequency, TF over GST control) for the second.

Compared with GCCCCA, CCGCTG is lower in binding signal: 1.1 fold enrichment (6-mer frequency, TF over GST control) for the first, 1.05 fold enrichment (6-mer frequency, TF over GST control) for the second.

Going from ACGTTG to CCATGC, the binding signal rises from 1.05 fold enrichment (6-mer frequency, TF over GST control) to 1.09 fold enrichment (6-mer frequency, TF over GST control).

Going from GTTGAT to AAGGGT, the binding signal falls from 1.08 fold enrichment (6-mer frequency, TF over GST control) to 1 fold enrichment (6-mer frequency, TF over GST control).

Going from GTCTAC to CATCGC, the binding signal rises from 1.05 fold enrichment (6-mer frequency, TF over GST control) to 1.06 fold enrichment (6-mer frequency, TF over GST control).

For GGTTTT, the binding signal was 1.1 fold enrichment (6-mer frequency, TF over GST control).

Molecular target: ELF1 (Homo sapiens, UniProt P32519 1-619)
Test: as above
Details: protein: recombinant; tags: N-terminal GST; dsDNA, one strand shown
Procedure, shortened: as §1

Chain of ELF1 (P32519 whole entry): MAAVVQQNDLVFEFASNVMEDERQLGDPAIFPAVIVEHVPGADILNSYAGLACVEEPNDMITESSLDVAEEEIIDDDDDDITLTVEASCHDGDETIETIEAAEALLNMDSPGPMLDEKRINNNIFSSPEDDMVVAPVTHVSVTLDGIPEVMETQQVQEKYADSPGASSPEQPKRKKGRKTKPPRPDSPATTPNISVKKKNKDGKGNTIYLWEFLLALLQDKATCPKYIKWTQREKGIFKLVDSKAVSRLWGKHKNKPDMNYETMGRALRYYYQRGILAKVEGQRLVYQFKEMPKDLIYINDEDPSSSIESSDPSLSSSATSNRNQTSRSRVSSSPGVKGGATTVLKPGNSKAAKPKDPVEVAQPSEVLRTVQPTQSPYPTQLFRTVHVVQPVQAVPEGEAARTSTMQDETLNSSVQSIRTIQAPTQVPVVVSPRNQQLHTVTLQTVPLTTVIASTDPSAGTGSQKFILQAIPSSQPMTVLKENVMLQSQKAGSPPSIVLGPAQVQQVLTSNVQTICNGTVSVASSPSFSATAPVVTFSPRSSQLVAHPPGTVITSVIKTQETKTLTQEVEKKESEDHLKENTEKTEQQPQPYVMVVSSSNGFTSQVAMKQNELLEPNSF

First: TGGACC
Second: TGCTGC
The binding signal of the first is lower: 1.06 fold enrichment (6-mer frequency, TF over GST control) for the first, 1.21 fold enrichment (6-mer frequency, TF over GST control) for the second.

Going from CCACAC to CGGCCT, the binding signal falls from 1.12 fold enrichment (6-mer frequency, TF over GST control) to 1.1 fold enrichment (6-mer frequency, TF over GST control).

Compared with GCCCAC, TTGGTC is higher in binding signal: 1.1 fold enrichment (6-mer frequency, TF over GST control) for the first, 1.15 fold enrichment (6-mer frequency, TF over GST control) for the second.

Going from CATCCA to TTGCCG, the binding signal rises from 1.02 fold enrichment (6-mer frequency, TF over GST control) to 1.03 fold enrichment (6-mer frequency, TF over GST control).

First: AGCAAC
Second: AAAGCG
The binding signal of the first is higher: 1.08 fold enrichment (6-mer frequency, TF over GST control) for the first, 1.06 fold enrichment (6-mer frequency, TF over GST control) for the second.

First: GGGTTC
Second: CATACG
The binding signal of the first is higher: 1.11 fold enrichment (6-mer frequency, TF over GST control) for the first, 1.08 fold enrichment (6-mer frequency, TF over GST control) for the second.

Going from ATGCCG to CCACCT, the binding signal rises from 1.09 fold enrichment (6-mer frequency, TF over GST control) to 1.15 fold enrichment (6-mer frequency, TF over GST control).

First: CGCCCG
Second: TCAACA
The binding signal of the first is higher: 1.18 fold enrichment (6-mer frequency, TF over GST control) for the first, 1.03 fold enrichment (6-mer frequency, TF over GST control) for the second.

First: ACCACA
Second: GTCCCA
The binding signal of the first is lower: 1.08 fold enrichment (6-mer frequency, TF over GST control) for the first, 1.14 fold enrichment (6-mer frequency, TF over GST control) for the second.

Going from ACATGG to GTCTTG, the binding signal falls from 1.15 fold enrichment (6-mer frequency, TF over GST control) to 1 fold enrichment (6-mer frequency, TF over GST control).

Going from ATGGTG to ACCACC, the binding signal rises from 1.13 fold enrichment (6-mer frequency, TF over GST control) to 1.18 fold enrichment (6-mer frequency, TF over GST control).

Going from TGCCAA to GCTGCC, the binding signal falls from 1.18 fold enrichment (6-mer frequency, TF over GST control) to 1.03 fold enrichment (6-mer frequency, TF over GST control).

Going from GCCCCA to CCGCTG, the binding signal falls from 1.05 fold enrichment (6-mer frequency, TF over GST control) to 1 fold enrichment (6-mer frequency, TF over GST control).

Compared with ACGTTG, CCATGC is higher in binding signal: 1.03 fold enrichment (6-mer frequency, TF over GST control) for the first, 1.13 fold enrichment (6-mer frequency, TF over GST control) for the second.

Going from GTTGAT to AAGGGT, the binding signal falls from 1.11 fold enrichment (6-mer frequency, TF over GST control) to 1.01 fold enrichment (6-mer frequency, TF over GST control).

Going from GTCTAC to CATCGC, the binding signal rises from 1.05 fold enrichment (6-mer frequency, TF over GST control) to 1.06 fold enrichment (6-mer frequency, TF over GST control).

Compared with AAGGCA, GGTTTT is higher in binding signal: 1 fold enrichment (6-mer frequency, TF over GST control) for the first, 1.11 fold enrichment (6-mer frequency, TF over GST control) for the second.

Molecular target: T3, EHF (Homo sapiens, UniProt Q9NZC4 1-300)
T3 sequence: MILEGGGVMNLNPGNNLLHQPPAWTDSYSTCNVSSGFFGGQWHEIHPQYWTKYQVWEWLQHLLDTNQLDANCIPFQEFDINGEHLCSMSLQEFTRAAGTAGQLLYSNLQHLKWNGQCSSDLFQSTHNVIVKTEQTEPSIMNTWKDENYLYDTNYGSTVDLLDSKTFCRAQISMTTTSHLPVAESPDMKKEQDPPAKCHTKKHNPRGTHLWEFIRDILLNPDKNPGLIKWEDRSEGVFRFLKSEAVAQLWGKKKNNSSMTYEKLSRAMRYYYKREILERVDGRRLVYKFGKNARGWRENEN
Test: as above
Details: protein: recombinant; tags: N-terminal GST; dsDNA, one strand shown
Procedure, shortened: as §1

Compared with TGGACC, TGCTGC is higher in binding signal: 1.1 fold enrichment (6-mer frequency, TF over GST control) for the first, 1.3 fold enrichment (6-mer frequency, TF over GST control) for the second.

Compared with CCACAC, CGGCCT is lower in binding signal: 1.12 fold enrichment (6-mer frequency, TF over GST control) for the first, 1.08 fold enrichment (6-mer frequency, TF over GST control) for the second.

Going from GCCCAC to TTGGTC, the binding signal rises from 1.13 fold enrichment (6-mer frequency, TF over GST control) to 1.14 fold enrichment (6-mer frequency, TF over GST control).

First: TTGCCG
Second: TGGTCA
The binding signal of the first is higher: 1.19 fold enrichment (6-mer frequency, TF over GST control) for the first, 1.01 fold enrichment (6-mer frequency, TF over GST control) for the second.

Compared with AGCAAC, AAAGCG is lower in binding signal: 1.15 fold enrichment (6-mer frequency, TF over GST control) for the first, 1.1 fold enrichment (6-mer frequency, TF over GST control) for the second.

Going from GGGTTC to CATACG, the binding signal rises from 1.02 fold enrichment (6-mer frequency, TF over GST control) to 1.07 fold enrichment (6-mer frequency, TF over GST control).

First: CCGATG
Second: ATGCCG
The binding signal of the first is lower: 1.03 fold enrichment (6-mer frequency, TF over GST control) for the first, 1.16 fold enrichment (6-mer frequency, TF over GST control) for the second.

Going from CCACCT to GCGCGC, the binding signal falls from 1.21 fold enrichment (6-mer frequency, TF over GST control) to 1.06 fold enrichment (6-mer frequency, TF over GST control).

Compared with CGCCCG, TCAACA is lower in binding signal: 1.11 fold enrichment (6-mer frequency, TF over GST control) for the first, 1.05 fold enrichment (6-mer frequency, TF over GST control) for the second.

Going from ACCACA to GTCCCA, the binding signal falls from 1.11 fold enrichment (6-mer frequency, TF over GST control) to 1.1 fold enrichment (6-mer frequency, TF over GST control).

First: TGGTGC
Second: ACATGG
The binding signal of the first is higher: 1.15 fold enrichment (6-mer frequency, TF over GST control) for the first, 1.1 fold enrichment (6-mer frequency, TF over GST control) for the second.

First: GTCTTG
Second: ATGGTG
The binding signal of the first is lower: 1.09 fold enrichment (6-mer frequency, TF over GST control) for the first, 1.17 fold enrichment (6-mer frequency, TF over GST control) for the second.

Going from ACCACC to TGCCAA, the binding signal falls from 1.15 fold enrichment (6-mer frequency, TF over GST control) to 1.09 fold enrichment (6-mer frequency, TF over GST control).

Compared with GCTGCC, CCGCTG is lower in binding signal: 1.24 fold enrichment (6-mer frequency, TF over GST control) for the first, 1.05 fold enrichment (6-mer frequency, TF over GST control) for the second.

Compared with ACGTTG, CCATGC is higher in binding signal: 1.07 fold enrichment (6-mer frequency, TF over GST control) for the first, 1.15 fold enrichment (6-mer frequency, TF over GST control) for the second.

First: GTTGAT
Second: AAGGGT
The binding signal of the first is higher: 1.04 fold enrichment (6-mer frequency, TF over GST control) for the first, 1.01 fold enrichment (6-mer frequency, TF over GST control) for the second.

Compared with GTCTAC, AAGGCA is lower in binding signal: 1.16 fold enrichment (6-mer frequency, TF over GST control) for the first, 1.09 fold enrichment (6-mer frequency, TF over GST control) for the second.

For GGTTTT, the binding signal was 1.08 fold enrichment (6-mer frequency, TF over GST control).
